# High-throughput results: PubChem BioAssay, National Center for Advancing Translational Sciences (NCATS)
# TsaE inh = qHTS Assay for Inhibitors of YjeE | Potency, µM | 71,000 tested, 0.05% active | purified YjeE enzyme, qHTS inhibition assay | tRNA threonylcarbamoyladenosine biosynthesis protein TsaE (Escherichia coli (strain …
#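 Purified YjeE (10 uM) with BODIPY Texas Red-labeled ADP probe (2 uM); compounds pin-transferred, 15 min at room temperature. Binding inhibition read as decreased fluorescence polarization; ADP titration as control.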
# Pol III holo inh = qHTS Assay for Inhibitors of DNA Polymerase III Holoenzyme System; reconstituted DNA polymerase III holoenzyme replication, biochemical; Potency, µM (doses to about 57.1 µM), inactives show at the highest dose activity change, negative = inhibition; 71,000 tested, 0.25% active; also: potency is read from the fitted curve at half-maximal effect; % is scaled to controls: 0 for no effect and ±100 for the full control effect
#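 Reconstituted *E. coli* holoenzyme (0.35 nM Pol III, 1 nM beta, 154 nM SSB, 2 nM primase) was preincubated with compound for 15 min at RT. Synthesis on 1.4 nM ssM13Gori ran 35 min, then was stopped with PicoGreen/EDTA and read as dsDNA fluorescence.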
# HEK293 cAMP ctrl = qHTS Assay for Agonists of the Thyroid Stimulating Hormone Receptor: Activators of Intracellular cAMP Concentrations in Parental HEK 293 | parental HEK293 CNG cAMP sensor, membrane potential fluorescence | Potency, µM (doses to about 57.1 µM), for the others: top-dose activation, usual class: activators | 73,000 tested, 2.5% active | AID 938, 2007; also: potency is read from the fitted curve at half-maximal effect; % of control where 0% means no effect; nearly all actives have a fitted effect of over 55% in size
#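 Counterscreen for endogenous-receptor signalling: CNG-channel HEK 293 cells report cAMP rise by membrane depolarization. After 60 min dye equilibration with 100 uM RO 20-1724, compounds incubated 30 min before bottom-read fluorescence at 590 nm.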
# BRCT inh red = qHTS Assay for Inhibitors of BRCT-Phosphoprotein Interaction (Red Fluorophore). Breast cancer type 1 susceptibility protein (Homo sapiens), P38398. BRCT-phosphopeptide binding, red fluorescence polarization. Potency, µM (highest dose often 76.9 µM), inactives show at the top dose activity change, negative = inhibition, actives largely listed as inhibitors. 75,000 tested, 0.03% active. AID 892, 2007; also: % is scaled to controls: 0 for no effect and ±100 for the full control effect
#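 Fluorescence polarization: 100 nM His-tagged BRCA1 BRCT with 100 nM TAMRA-labelled phospho-BACH1 decapeptide, phosphate buffer pH 7.3 with 150 mM NaCl, DTT, 0.01% Tween 20; 12 min RT. Binding inhibition seen as FP decrease.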
# TSHR agonist = qHTS Assay for Agonists of the Thyroid Stimulating Hormone Receptor; 73,000 tested, 0.48% active; AID 926, 2007; Potency, µM (doses to about 57.1 µM), inactives show at the top dose activation, actives largely listed as activators; Thyrotropin receptor (Homo sapiens), P16473; HEK293-CNG-TSHR cells (CNG channel as cAMP sensor), membrane potential dye, cAMP; active = well fitted activation curve with a large enough effect in the main read-out, with a control signal flat, not every such curve was filed as active; inconclusive = small, poorly fitted or top-dose-only effect, or a change in a side signal; inactive = no such curve, though single readings can be large or run the other way; % of control where 0% means no effect;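 also: the control signal comes from parental cells without the receptor; potency is read from the fitted curve at half-maximal effect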
#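 cAMP rise detected as CNG-channel membrane depolarization by fluorescent dye (emission 590 nm), 30 min after compound, following 60 min dye loading containing 100 uM RO 20-1724 at room temperature. Cells: TSHR/CNG HEK 293, with parental CNG HEK 293 as control.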
# BRCT inh green = qHTS Assay for Inhibitors of BRCT-Phosphoprotein Interaction (Green Fluorophore). Breast cancer type 1 susceptibility protein (Homo sapiens), P38398. BRCA1 BRCT-phosphopeptide binding, green fluorescence polarization. Potency, µM (top dose mostly 76.9 µM), inactives show top-dose activity change, negative = inhibition, hits mostly inhibitors. 75,000 tested, 0.05% active. AID 875, 2007;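 also: potency is read from the fitted curve at half-maximal effect; plate controls were peptide without protein for full effect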
#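 Fluorescence polarization: His-tagged BRCT (~35 kDa BRCA1 C-terminus, 250 nM) bound to 100 nM fluorescein-labeled phosphorylated 10-aa BACH1 peptide, pH 7.3 phosphate buffer with DTT and Tween 20. Compounds incubated 12 min at room temperature; inhibition read as lowered polarization.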
# * = called active by the depositor; i = inactive; ? = inconclusive; nt = no result shown; [ ] = another dose, or the depositor's remark. Only some compounds are listed: those with a hit (about 3.2% of all), similar ones and a draw of the others. Unless noted, calls follow the shape of the dose curve; as a rule, active = well fitted curve in the direction sought with a large enough effect; inconclusive = small, poorly fitted or top-dose-only effect, or another doubt; inactive = no such curve, though single readings can be large; an effect the other way counts as inactive or inconclusive.
SMILES,TsaE inh,Pol III holo inh,HEK293 cAMP ctrl,BRCT inh red,TSHR agonist,BRCT inh green
CCCn1c(CN(C)Cc2ccccc2)nc2c1c(=O)n(C)c(=O)n2C,i,-2%,?,-1%,?,2%
O=C(CCc1ccccc1)Nc1c(F)c(F)c(F)c(F)c1F,i,-20%,16µM*,0%,?,-6%
CC(C)NC(=O)N1CCCC2(CCN(C(=O)c3csnn3)CC2)C1,i,-6%,-9%,0%,1%,-2%
COc1ccc(-c2noc(C3CCCN(C(=O)CCc4ccccc4)C3)n2)cc1 (configuration not stated),i,-2%,25µM*,1%,?,1%
O=C(Nc1ccccc1C(F)(F)F)N1CCCCCC1,i,5%,8%,1%,20%,-1%
O=C(O)/C=C\C(=O)Nc1ccc2c(c1)C(=O)c1cc(F)ccc1-2,i,-14%[11.4 µM],-25%[11.4 µM],1%[15.4 µM],-19%[11.4 µM],-2%[15.4 µM]
Cc1ccc(C)c(N2C(=O)CC(N3CCN(Cc4ccc5c(c4)OCO5)CC3)C2=O)c1 (configuration not stated),i,-2%[11.4 µM],10%[11.4 µM],-2%,15%[11.4 µM],-1%
Cc1cccc(-n2ncc3c(NCCCn4ccnc4)ncnc32)c1,i,-1%,?,-1%,?,2%
COCCn1c(COC)nc2ccccc21,i,-5%,4%,1%,0%,-1%
COc1ccc(-n2c(COc3ccccc3)nnc2SCc2ccc(C#N)cc2)cc1,i,16%,17%,1%,15%,-1%
O=C(NCc1ccc(Cl)cc1Cl)c1ccccn1,i,-7%,25µM*,-1%,?,-1%
CC(C)CO/N=C1/C[C@@H](O)[C@@H](O)[C@@H]2[C@@H]3C(=O)N(C(C)(C)C)C(=O)[C@H]3CC[C@H]12,nt,nt,-2%[11.4 µM],2%[15.4 µM],2%[11.4 µM],1%[15.4 µM]
CC(C)OC(=O)CSc1nnc(-c2cnccn2)n1Cc1ccco1,i,-3%,9%,1%,19%,-1%
CCCC(c1nnnn1Cc1ccco1)N1CCN(C2CCCC2)CC1 (configuration not stated),i,?,16µM*,-2%,?,-1%
Cc1nc2cnc(Oc3ccccc3)nc2n(Cc2cccs2)c1=O,i,-9%,16µM*,0%,?,1%
O=C(CCn1nc(-c2ccccc2)c2ccccc2c1=O)N1CCN(c2ccccc2)CC1,i,4%,25µM*,-1%,?,1%
O=C(COC(=O)c1ccccc1F)c1ccc(-n2nncc2-c2ccco2)cc1,i,-1%,25µM*,2%,?,4%
CCOC(=O)c1ccc(N2C(=O)CC(SCC(N)C(=O)OCC)C2=O)cc1 (configuration not stated),i,-4%,3.2µM*,1%,?,0%
COc1ccc(-c2nnc(SCC(=O)N(Cc3ccccc3)C(C)(C)C)o2)cc1OC,i,-3%,32µM*,0%,?,-1%
O=C(CN(Cc1ccco1)C(=O)CNS(=O)(=O)c1ccccc1)NCc1ccccc1,i,-3%,13%,1%,20µM*,0%
COC(=O)c1c(NC(=O)Cc2cccs2)sc(C(=O)N2CCCCC2)c1C,i,-10%,?,2%,?,-1%
Cc1nc(SCC(=O)Nc2ccc3c(c2)OCCO3)c2oc3ccccc3c2n1,i,8%,20%,-1%,4µM*,-2%
